Experimental findings from PMC7862700, “An all-to-all approach to the identification of sequence-specific readers for epigenetic DNA modifications on cytosine” are described below.

Assay in all cases: DAPPL (digital affinity profiling via proximity ligation, sequencing); 10 mM Tris-HCl pH 7.5, 50 mM NaCl, 1 mM DTT, 4% glycerol, room temperature, 30 min; GST-TFs on glutathione beads, 16-mer random dsDNA library, 0.1% formaldehyde crosslink after washing; high values mean tight binding
Holding throughout (details): protein: recombinant; tags: N-terminal GST; dsDNA, one strand shown

One test deals with T1, FLI1 (Homo sapiens, UniProt Q01543 1-452).
T1 sequence: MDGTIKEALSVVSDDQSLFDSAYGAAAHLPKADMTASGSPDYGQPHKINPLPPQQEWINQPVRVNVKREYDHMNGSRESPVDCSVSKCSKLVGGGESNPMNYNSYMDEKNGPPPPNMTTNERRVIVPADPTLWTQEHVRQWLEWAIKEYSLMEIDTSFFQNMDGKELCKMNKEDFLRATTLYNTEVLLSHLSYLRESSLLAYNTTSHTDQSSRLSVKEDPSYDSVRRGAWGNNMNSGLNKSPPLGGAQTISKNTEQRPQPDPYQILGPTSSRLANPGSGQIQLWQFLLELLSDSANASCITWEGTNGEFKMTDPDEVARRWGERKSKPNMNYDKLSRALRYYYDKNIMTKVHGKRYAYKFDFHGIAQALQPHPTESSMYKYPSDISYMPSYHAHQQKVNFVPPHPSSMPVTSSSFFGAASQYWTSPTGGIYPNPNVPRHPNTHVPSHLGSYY
Put shortly: (§1)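 Binding signal is each hexamer's read frequency for a factor divided by its frequency in the tag-only sample. The factors were GST-fused human transcription factors from yeast, captured on glutathione beads, DNA-barcoded and pooled with that sample. Pools were incubated with 200 nmole of a random double-stranded 16-mer DNA library in Tris/NaCl/DTT/glycerol buffer at room temperature for 30 min, then washed, crosslinked with 0.1% formaldehyde, proximity-ligated with BsaI/T4 ligase (1 h, 37 °C), PCR-amplified and sequenced on an Illumina NextSeq500.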

The target in the next test is T2, ELK1 (Homo sapiens, UniProt P19419 1-428).
T2 sequence: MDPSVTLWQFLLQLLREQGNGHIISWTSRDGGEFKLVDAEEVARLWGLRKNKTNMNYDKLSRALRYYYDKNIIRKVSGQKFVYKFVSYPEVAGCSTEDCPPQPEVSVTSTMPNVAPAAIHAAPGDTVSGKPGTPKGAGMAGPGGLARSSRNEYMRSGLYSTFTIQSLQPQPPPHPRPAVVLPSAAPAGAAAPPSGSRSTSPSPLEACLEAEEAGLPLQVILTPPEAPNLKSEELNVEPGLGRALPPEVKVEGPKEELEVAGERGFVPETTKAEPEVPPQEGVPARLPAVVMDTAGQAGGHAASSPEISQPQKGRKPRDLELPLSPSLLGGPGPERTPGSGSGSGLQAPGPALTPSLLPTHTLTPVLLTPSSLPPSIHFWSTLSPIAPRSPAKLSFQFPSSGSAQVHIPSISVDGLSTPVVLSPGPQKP
The method in brief: as §1

A further test addresses T3, GABPA (Homo sapiens, UniProt Q06546 1-454).
T3 sequence: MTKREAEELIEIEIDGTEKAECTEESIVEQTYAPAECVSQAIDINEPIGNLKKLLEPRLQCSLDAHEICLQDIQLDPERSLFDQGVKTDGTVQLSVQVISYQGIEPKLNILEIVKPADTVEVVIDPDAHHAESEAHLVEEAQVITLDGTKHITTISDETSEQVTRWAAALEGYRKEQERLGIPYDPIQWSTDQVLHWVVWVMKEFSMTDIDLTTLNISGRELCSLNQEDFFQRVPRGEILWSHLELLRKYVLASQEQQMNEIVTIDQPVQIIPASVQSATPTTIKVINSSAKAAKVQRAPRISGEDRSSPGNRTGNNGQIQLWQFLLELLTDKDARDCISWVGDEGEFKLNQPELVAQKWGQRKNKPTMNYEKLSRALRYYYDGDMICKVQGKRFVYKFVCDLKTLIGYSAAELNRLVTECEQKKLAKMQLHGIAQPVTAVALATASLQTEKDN
Put shortly: as §1

For another test, the target named is T4, ERG (Homo sapiens, UniProt P11308 1-479).
T4 sequence: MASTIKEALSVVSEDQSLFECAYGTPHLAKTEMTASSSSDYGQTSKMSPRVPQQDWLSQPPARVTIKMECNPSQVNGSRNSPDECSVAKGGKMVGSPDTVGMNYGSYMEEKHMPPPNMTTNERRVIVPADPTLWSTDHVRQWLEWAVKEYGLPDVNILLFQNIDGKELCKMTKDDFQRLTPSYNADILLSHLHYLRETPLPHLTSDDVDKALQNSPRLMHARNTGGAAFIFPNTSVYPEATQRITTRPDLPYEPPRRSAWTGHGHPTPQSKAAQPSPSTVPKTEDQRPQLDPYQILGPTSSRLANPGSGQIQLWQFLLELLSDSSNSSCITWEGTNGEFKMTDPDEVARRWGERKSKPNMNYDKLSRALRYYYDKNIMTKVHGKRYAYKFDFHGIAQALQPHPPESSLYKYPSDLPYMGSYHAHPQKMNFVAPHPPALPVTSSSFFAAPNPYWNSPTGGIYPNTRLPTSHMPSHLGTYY
The method in brief:
as §1

Another test deals with ELF1 (Homo sapiens, UniProt P32519 1-619). The method in brief:
as §1

Another test deals with T5, EHF (Homo sapiens, UniProt Q9NZC4 1-300).
T5 sequence: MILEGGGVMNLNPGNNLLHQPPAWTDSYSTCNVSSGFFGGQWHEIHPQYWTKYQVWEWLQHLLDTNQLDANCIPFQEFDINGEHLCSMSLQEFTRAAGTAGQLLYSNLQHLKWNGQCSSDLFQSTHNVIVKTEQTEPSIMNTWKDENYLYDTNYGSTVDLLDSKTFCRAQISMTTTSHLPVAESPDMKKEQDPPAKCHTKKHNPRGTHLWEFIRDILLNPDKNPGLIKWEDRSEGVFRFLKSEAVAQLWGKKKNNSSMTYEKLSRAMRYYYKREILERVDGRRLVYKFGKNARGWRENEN
The method in brief:
as §1

Another test concerns the target SPI1 (Homo sapiens, UniProt P17947 1-270). The method in brief: as §1
A further test deals with SPIB (Homo sapiens, UniProt Q01892 1-262). Put shortly: as §1
For the next test, the target named is T6, ELK3 (Homo sapiens, UniProt P41970 1-407).
T6 sequence: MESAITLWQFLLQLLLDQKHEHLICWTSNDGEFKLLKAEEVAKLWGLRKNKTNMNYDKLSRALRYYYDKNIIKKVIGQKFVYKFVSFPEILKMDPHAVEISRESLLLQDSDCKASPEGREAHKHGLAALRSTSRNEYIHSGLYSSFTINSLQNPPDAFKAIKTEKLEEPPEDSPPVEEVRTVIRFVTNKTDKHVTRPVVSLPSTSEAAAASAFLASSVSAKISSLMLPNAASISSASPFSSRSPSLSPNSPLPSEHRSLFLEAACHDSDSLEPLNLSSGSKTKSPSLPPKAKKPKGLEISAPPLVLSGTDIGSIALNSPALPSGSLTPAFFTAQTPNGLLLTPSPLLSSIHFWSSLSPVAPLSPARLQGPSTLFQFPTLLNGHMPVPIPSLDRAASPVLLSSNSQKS
Put shortly: as §1

The target of the next test is T7, FEV (Homo sapiens, UniProt Q99581 1-238).
T7 sequence: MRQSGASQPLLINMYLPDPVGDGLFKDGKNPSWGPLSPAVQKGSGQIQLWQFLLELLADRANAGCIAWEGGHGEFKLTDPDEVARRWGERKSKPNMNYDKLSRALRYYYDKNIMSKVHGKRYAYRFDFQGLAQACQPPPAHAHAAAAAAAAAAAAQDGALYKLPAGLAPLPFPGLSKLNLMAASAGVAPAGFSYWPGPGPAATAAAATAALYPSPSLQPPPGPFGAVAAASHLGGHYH
The method in brief:
as §1

In another test the target is ETV5 (Homo sapiens, UniProt P41161 1-510). The method in brief: as §1
The target of the next test is T8, SPIC (Homo sapiens, UniProt Q8N5J4 1-248).
T8 sequence: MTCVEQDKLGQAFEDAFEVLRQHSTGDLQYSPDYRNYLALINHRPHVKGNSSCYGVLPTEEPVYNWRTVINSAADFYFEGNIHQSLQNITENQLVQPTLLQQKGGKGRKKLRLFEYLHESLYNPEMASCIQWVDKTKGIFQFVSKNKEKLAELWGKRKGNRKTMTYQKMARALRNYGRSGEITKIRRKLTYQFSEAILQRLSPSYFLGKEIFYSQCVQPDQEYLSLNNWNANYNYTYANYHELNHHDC
The method in brief: as §1

The target of the next test is ELF4 (Homo sapiens, UniProt Q99607 1-663). The method in brief: as §1
The target in a further test is T9, ELK4 (Homo sapiens, UniProt P28324-2 1-405).
T9 sequence: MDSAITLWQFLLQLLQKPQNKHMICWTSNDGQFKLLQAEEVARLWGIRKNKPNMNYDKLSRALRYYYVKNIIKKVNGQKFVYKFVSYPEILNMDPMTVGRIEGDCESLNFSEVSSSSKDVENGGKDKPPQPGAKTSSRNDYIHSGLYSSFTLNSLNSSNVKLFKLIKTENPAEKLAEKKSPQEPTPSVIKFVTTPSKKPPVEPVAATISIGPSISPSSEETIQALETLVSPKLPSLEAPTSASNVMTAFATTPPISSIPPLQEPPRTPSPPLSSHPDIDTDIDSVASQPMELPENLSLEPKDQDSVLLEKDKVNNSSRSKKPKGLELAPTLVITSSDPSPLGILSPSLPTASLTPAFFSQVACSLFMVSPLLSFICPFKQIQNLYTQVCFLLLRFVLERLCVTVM
Put shortly: as §1

The next test deals with T10, ETV2 (Homo sapiens, UniProt O00321 1-342).
T10 sequence: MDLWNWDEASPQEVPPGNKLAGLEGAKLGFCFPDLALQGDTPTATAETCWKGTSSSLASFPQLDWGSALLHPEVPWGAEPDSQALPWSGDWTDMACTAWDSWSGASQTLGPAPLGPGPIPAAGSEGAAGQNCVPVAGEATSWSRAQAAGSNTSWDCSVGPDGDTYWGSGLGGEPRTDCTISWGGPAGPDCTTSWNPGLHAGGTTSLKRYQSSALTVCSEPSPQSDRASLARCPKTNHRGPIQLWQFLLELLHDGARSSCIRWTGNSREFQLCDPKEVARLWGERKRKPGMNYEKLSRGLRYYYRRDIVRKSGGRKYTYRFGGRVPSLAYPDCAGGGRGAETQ
Put shortly: as §1

The target in the next test is T11, ELF3 (Homo sapiens, UniProt P78545 1-371).
T11 sequence: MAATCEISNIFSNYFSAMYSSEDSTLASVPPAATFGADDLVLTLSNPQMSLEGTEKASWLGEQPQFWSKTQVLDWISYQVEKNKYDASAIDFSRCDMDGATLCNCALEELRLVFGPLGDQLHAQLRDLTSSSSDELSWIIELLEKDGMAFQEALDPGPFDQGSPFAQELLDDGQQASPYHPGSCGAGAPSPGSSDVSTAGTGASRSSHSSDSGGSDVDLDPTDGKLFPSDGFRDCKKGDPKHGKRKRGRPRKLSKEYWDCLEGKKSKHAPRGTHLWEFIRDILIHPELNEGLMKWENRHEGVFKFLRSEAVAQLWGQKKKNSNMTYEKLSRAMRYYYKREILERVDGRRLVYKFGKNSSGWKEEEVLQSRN
Put shortly:
as §1

Another test concerns the target CRX (Homo sapiens, UniProt O43186 1-299). Put shortly:
as §1

For a further test, the target named is ETV1 (Homo sapiens, UniProt P50549 1-477). Put shortly:
as §1

ELF1, sequence (P32519 whole entry): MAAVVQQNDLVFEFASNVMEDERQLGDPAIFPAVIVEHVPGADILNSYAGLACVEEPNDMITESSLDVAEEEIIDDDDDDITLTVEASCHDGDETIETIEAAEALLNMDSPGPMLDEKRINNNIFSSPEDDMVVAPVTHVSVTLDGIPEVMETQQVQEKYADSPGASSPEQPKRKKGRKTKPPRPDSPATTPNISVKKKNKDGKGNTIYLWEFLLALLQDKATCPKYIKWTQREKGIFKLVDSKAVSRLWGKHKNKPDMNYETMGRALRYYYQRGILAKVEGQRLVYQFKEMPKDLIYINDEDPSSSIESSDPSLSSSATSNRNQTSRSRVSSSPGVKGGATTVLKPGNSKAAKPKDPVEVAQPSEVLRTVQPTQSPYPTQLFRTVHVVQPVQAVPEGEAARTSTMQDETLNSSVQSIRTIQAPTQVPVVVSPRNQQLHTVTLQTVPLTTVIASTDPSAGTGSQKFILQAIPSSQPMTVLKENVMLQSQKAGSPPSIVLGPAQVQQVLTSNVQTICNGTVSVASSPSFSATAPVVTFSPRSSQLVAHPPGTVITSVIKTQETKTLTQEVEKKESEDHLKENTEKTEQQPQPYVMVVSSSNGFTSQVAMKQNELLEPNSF
SPIB, sequence (Q01892 whole entry): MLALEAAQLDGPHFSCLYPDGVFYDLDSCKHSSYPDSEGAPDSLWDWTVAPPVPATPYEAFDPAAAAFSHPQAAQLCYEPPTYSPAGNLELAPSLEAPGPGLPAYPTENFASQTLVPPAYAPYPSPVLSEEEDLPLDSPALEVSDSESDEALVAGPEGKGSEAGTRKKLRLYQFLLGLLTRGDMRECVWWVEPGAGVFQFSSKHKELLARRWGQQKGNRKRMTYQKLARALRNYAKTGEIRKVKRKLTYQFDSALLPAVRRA
ELF4, sequence (Q99607 whole entry): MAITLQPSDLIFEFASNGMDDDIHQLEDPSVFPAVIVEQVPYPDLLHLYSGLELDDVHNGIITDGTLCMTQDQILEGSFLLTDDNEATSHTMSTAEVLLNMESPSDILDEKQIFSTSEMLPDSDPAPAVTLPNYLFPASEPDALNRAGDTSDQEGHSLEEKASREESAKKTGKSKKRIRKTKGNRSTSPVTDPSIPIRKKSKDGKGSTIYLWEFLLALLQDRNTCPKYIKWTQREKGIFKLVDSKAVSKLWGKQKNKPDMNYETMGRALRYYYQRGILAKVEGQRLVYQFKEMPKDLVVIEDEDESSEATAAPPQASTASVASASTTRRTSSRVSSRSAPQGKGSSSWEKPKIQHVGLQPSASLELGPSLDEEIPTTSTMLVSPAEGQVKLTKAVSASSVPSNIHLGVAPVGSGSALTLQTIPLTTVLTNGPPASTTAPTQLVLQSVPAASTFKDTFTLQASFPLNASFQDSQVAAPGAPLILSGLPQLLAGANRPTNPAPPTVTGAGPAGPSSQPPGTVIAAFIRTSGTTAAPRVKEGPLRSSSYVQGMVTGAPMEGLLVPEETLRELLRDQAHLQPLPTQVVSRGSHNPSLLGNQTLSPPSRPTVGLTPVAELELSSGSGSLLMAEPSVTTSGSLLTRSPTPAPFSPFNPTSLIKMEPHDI
CRX, sequence (O43186 whole entry): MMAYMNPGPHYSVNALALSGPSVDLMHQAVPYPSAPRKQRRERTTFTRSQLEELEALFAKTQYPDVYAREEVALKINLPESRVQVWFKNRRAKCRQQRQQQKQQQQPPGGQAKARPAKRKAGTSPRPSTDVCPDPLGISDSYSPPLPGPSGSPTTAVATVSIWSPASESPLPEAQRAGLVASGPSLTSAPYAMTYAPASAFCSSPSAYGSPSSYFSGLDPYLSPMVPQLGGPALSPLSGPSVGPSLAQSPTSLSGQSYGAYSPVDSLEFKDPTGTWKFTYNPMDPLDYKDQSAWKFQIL
ETV5, sequence (P41161 whole entry): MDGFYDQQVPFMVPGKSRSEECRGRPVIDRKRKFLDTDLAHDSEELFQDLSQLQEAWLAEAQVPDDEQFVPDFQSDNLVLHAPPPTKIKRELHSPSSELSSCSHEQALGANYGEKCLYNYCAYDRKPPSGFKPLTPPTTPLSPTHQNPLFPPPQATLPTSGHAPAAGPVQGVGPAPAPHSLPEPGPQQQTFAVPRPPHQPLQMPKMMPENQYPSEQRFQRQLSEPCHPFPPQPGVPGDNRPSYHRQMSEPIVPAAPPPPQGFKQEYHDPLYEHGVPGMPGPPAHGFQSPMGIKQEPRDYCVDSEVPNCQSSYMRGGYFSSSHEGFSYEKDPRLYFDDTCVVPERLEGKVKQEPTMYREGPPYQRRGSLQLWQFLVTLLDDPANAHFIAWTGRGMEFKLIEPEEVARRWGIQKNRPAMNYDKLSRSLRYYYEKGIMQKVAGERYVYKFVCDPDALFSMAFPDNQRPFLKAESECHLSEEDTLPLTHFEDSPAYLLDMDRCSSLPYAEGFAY
ETV1, sequence (P50549 whole entry): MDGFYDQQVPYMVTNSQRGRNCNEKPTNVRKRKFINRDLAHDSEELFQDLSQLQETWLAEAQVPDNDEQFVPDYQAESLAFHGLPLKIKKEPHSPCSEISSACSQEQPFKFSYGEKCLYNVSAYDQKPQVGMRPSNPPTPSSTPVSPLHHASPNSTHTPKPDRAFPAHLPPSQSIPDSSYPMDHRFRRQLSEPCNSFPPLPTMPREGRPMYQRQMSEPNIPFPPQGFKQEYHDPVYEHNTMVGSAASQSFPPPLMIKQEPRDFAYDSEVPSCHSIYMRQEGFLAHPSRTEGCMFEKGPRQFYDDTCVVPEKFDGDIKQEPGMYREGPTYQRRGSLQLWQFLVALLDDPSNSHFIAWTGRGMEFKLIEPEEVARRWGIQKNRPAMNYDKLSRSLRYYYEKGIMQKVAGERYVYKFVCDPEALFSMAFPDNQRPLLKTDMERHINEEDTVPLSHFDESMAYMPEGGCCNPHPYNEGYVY

Consider TGCAAT, for which the binding signal was 1.18 fold enrichment (6-mer frequency, TF over GST control) with FLI1; 1.21 fold enrichment (6-mer frequency, TF over GST control) with ELK1; 1.15 fold enrichment (6-mer frequency, TF over GST control) in the test with GABPA; 1.09 fold enrichment (6-mer frequency, TF over GST control) with ERG; 1.18 fold enrichment (6-mer frequency, TF over GST control) in the test with ELF1; 1.12 fold enrichment (6-mer frequency, TF over GST control) with EHF. Moreover, the binding signal with SPI1 is 1.19 fold enrichment (6-mer frequency, TF over GST control); in the test with SPIB, 1.16 fold enrichment (6-mer frequency, TF over GST control); with ELK3 it was 1.19 fold enrichment (6-mer frequency, TF over GST control); with FEV, 1.2 fold enrichment (6-mer frequency, TF over GST control); in the test with ETV5 it was 1.21 fold enrichment (6-mer frequency, TF over GST control); in the test with SPIC it was 1.14 fold enrichment (6-mer frequency, TF over GST control). For the same sequence, the binding signal in the test with ELF4 was 1.2 fold enrichment (6-mer frequency, TF over GST control); with ELK4, 1.28 fold enrichment (6-mer frequency, TF over GST control); with ETV2, 1.04 fold enrichment (6-mer frequency, TF over GST control); with ELF3 it was 1.24 fold enrichment (6-mer frequency, TF over GST control); with CRX, 1.03 fold enrichment (6-mer frequency, TF over GST control); with ETV1 it was 1.26 fold enrichment (6-mer frequency, TF over GST control).
Turning to CCTCGG, the binding signal with FLI1 was 1.2 fold enrichment (6-mer frequency, TF over GST control); with ELK1, 1.17 fold enrichment (6-mer frequency, TF over GST control); with GABPA, 1.2 fold enrichment (6-mer frequency, TF over GST control); with ERG it was 1.2 fold enrichment (6-mer frequency, TF over GST control); with ELF1, 1.24 fold enrichment (6-mer frequency, TF over GST control); in the test with EHF, 1.33 fold enrichment (6-mer frequency, TF over GST control). In addition, the binding signal with SPI1 was 1.14 fold enrichment (6-mer frequency, TF over GST control); with SPIB, 1.15 fold enrichment (6-mer frequency, TF over GST control); with ELK3, 1.05 fold enrichment (6-mer frequency, TF over GST control); with FEV, 1.07 fold enrichment (6-mer frequency, TF over GST control); in the test with ETV5, 1.2 fold enrichment (6-mer frequency, TF over GST control); with SPIC, 1.1 fold enrichment (6-mer frequency, TF over GST control). In addition, the binding signal in the test with ELF4 was 1.25 fold enrichment (6-mer frequency, TF over GST control); with ELK4 it was 1.24 fold enrichment (6-mer frequency, TF over GST control); in the test with ETV2, 1.24 fold enrichment (6-mer frequency, TF over GST control); in the test with ELF3, 1.3 fold enrichment (6-mer frequency, TF over GST control); in the test with CRX it was 1.02 fold enrichment (6-mer frequency, TF over GST control); in the test with ETV1, 1.28 fold enrichment (6-mer frequency, TF over GST control).
